Data reported in the supplement of paper PMC12669032.
Several values for one entry are separate records, joined by “and”; a condition that tells them apart may be missing. Equal values may be shown once.

system: Eubacterium rectale; assay: growth AUC relative to DMSO control (median of replicates) (fraction); higher = more growth (less inhibition), active = hit call of the paper; settings: 20 µM; 24 h
Procedure, shortened: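 Gut bacterial monocultures in mGAM were treated with 20 µM compound (1% DMSO) and grown anaerobically at 37 °C in round-bottom 96-well plates from OD600 0.05. OD600 was read hourly for 24 h, with the minimum OD set to 0. Area under the growth curve was normalised to the plate median of solvent-only wells, or to row and column medians on the industrial chemical plate. Each value is the median of three biological replicates, each grown on a separate day.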

Structure (SMILES)	growth AUC
COP(N)(=O)SC (centres undefined)	1.08 (inactive)
COc1cc(OC)n2nc(S(=O)(=O)Nc3c(Cl)ccc(C)c3Cl)nc2n1	0.994 (inactive)
CC(C)N(C(=O)SCC(Cl)=C(Cl)Cl)C(C)C	1.08 (inactive)
O=S(=O)(c1ccc(O)cc1)c1ccc(O)cc1	0.972 (inactive)
CN(C)NC(=O)CCC(=O)O	0.926 (inactive)
CCN(CC)c1nc(C)cc(OP(=S)(OC)OC)n1	1.06 (inactive)
Clc1cccc(Cl)c1Cl	0.982 (inactive)
CCN(CC)C(=S)[S-].O.O.O.[Na+]	0.983 (inactive)
C#CCC1=C(C)C(OC(=O)C2C(C=C(C)C)C2(C)C)CC1=O (centres undefined)	1.03 (inactive)
CCOc1ccccc1OS(=O)(=O)NC(=O)Nc1nc(OC)cc(OC)n1	0.938 (inactive)
CNC(=O)Oc1cc(C)cc(C(C)C)c1	1.04 (inactive)
CCCCN(CC)c1c([N+](=O)[O-])cc(C(F)(F)F)cc1[N+](=O)[O-]	0.864 (inactive)
O=C(O)CCl	0.974 (inactive)
CC[C@H](C)[C@H]1O[C@]2(C=C[C@@H]1C)C[C@@H]1C[C@@H](C/C=C(\C)[C@@H](O[C@H]3C[C@H](OC)[C@@H](O[C@H]4C[C@H](OC)[C@@H](NC)[C@H](C)O4)[C@H](C)O3)[C@@H](C)/C=C/C=C3\CO[C@@H]4[C@H](O)C(C)=C[C@@H](C(=O)O1)[C@]34O)O2.O=C(O)c1ccccc1	0.865 (inactive)
CON(C)C(=O)Nc1ccc(Cl)c(Cl)c1	0.95 (inactive)
CCCCOC(=O)[C@@H](C)Oc1ccc(Oc2ccc(C#N)cc2F)cc1	1.11 (inactive)
Clc1cc(Cl)c(Cl)c(Cl)c1	1.05 (inactive)
CN(C)C(=O)Nc1cccc(C(F)(F)F)c1	1.01 (inactive)
CN(C)C(=O)Nc1cccc(OC(=O)NC(C)(C)C)c1	1.19 (inactive)
CCOP(=O)(NC(C)C)Oc1ccc(SC)c(C)c1 (centres undefined)	1.04 (inactive)

Structure (SMILES)	growth AUC
ClCC(Br)CBr (centres undefined)	0.994 (inactive)
O=[N+]([O-])c1c(Cl)c(Cl)cc(Cl)c1Cl	0.954 (inactive)
CCS(=O)c1c(C#N)nn(-c2c(Cl)cc(C(F)(F)F)cc2Cl)c1N (centres undefined)	1.02 (inactive)
CNC(=O)Oc1cccc2c1OC(C)(C)C2O (centres undefined)	1.05 (inactive)
CCOP(=O)(SC(C)CC)N1CCSC1=O (centres undefined)	0.862 (inactive)
CCOP(=O)(OCC)ON1C(=O)c2cccc3cccc(c23)C1=O	1.16 (inactive)
O=C(O)C(F)(F)C(F)(F)C(F)(F)C(F)(F)C(F)(F)C(F)(F)F	1.01 (inactive)
O=S1OC[C@@H]2[C@H](CO1)[C@]1(Cl)C(Cl)=C(Cl)[C@@]2(Cl)C1(Cl)Cl (some centres undefined)	1.07 (inactive) and 0.951 (inactive)
O=C(O)c1ccccc1C(=O)Nc1cccc2ccccc12	1.08 (inactive)
CCCCN(CCCC)SN(C)C(=O)Oc1cccc2c1OC(C)(C)C2	1.22 (inactive)
C[n+]1ccc(-c2cc[n+](C)cc2)cc1.O.[Cl-].[Cl-]	0.963 (inactive)
CCC(C)(CC)c1cc(NC(=O)c2c(OC)cccc2OC)on1	0.986 (inactive)
CNC(=O)Oc1cc(C)c(SC)c(C)c1	0.982 (inactive)
COC(=O)C(C)(Cl)Cl	0.934 (inactive)
Cc1cc(Cl)ccc1N=CN(C)C	1.16 (inactive)
Nc1cc(Cl)cc(Cl)c1	1.04 (inactive)
CCCCCCCCCc1ccc(O)cc1	0.968 (inactive)
COc1c(Cl)ccc(Cl)c1Cl	1.01 (inactive)
CC(C)(C)c1cc([N+](=O)[O-])cc([N+](=O)[O-])c1O	0.908 (inactive)
